Screening data as filed in PubChem.
KCNQ2 pot: potentiators of rat KCNQ2 potassium channel. Potassium voltage-gated channel subfamily KQT member 2 (Rattus norvegicus), O88943. CHO-K1 KCNQ2, FluxOR thallium flux fluorescence; stronger effect = higher value. B-score at 10 µM. hit rate 0.54% among 310,000;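 active = fluorescence ratio B-score at least 3 SD of library B-scores, with initial fluorescence B-score within 3 of them, cut at about 5.3 in these data; same plate scores as AID 2156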;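 also: B-score of peak minus minimum over baseline fluorescence ratio after K+ and Tl+ stimulus; positive B-score means potentiation of KCNQ2 with more thallium influx and brighter signal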
Target sequence (O88943 whole entry, looked up): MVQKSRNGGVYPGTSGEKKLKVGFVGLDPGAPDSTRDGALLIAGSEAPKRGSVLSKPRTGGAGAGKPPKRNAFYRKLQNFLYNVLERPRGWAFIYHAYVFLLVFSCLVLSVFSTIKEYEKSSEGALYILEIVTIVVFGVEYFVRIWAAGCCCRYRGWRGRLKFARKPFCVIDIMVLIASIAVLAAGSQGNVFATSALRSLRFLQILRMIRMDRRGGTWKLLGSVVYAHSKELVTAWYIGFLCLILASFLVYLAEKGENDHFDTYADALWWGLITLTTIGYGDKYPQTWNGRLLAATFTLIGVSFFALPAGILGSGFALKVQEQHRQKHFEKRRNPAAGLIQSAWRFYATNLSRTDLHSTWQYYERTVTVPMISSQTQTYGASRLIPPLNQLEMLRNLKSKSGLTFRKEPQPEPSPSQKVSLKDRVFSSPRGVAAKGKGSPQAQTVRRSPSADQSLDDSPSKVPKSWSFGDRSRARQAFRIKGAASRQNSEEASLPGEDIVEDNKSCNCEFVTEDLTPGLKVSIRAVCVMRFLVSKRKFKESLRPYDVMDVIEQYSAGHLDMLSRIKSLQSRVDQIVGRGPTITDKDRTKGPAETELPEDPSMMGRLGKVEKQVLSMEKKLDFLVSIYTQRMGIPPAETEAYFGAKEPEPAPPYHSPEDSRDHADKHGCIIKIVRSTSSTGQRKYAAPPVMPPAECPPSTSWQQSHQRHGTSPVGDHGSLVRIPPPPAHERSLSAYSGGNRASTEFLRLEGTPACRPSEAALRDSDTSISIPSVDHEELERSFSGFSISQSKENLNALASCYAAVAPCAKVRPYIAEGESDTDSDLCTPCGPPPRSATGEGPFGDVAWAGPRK
KCNQ2 block: rat KCNQ2 potassium channel inhibitors, primary screen, cell-based, CHO-K1, FluxOR thallium flux, B-score; AID 2156, 2009; 20 min; stronger effect = lower value; Potassium voltage-gated channel subfamily KQT member 2 (Rattus norvegicus), O88943; hit rate 1.1% among 310,000; B-score at 10 µM;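 active = fluorescence ratio B-score at most minus 3 library SDs, with starting brightness B-score within 2 library SDs, cut at about -5.5 in these data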
Active calls of the source: *. Only some compounds are listed: those with a hit (about 1.6% of all), similar ones and a draw of the others.

COc1ccc(CCNC(=O)CCCCCn2c(SCC(N)=O)nc3cc4c(cc3c2=O)OCO4)cc1OC was read as KCNQ2 block inactive.
Screening COc1cc2c(cc1Cl)/C(=C\CCN(C)C)c1ccccc1S2 returned KCNQ2 block inactive.
N=C1SC(CC(=O)Nc2ccccc2[N+](=O)[O-])C(=O)N1c1ccccc1 (stereo not given) was read as KCNQ2 block inactive.
For O=C(Cc1cccs1)N1CCN(c2ccc([N+](=O)[O-])cc2)CC1 the results were KCNQ2 pot -5.5 and KCNQ2 block -5.5*.
For COc1ccc(C)cc1NC(=O)CN1CCN(C/C=C/c2ccccc2)CC1 the results were KCNQ2 block inactive.
For CCCCCCCCCCCC(=O)c1c(O)cccc1O the results were KCNQ2 pot 1.1 and KCNQ2 block inactive.
COc1ccc(C(=O)CC(CC(=O)c2ccc(OC)cc2)C(=O)O)cc1 was read as KCNQ2 pot 1.6 and KCNQ2 block inactive.
`C=CCn1c(SCc2ccc3c(c2)OCO3)nc2scc(-c3ccco3)c2c1=O` gave KCNQ2 pot -6.1 and KCNQ2 block -6.1*.
Screening Cc1ccc(C)c(NC(=O)CSc2nnc(C3CCCCC3)o2)c1 returned KCNQ2 pot 0.61 and KCNQ2 block inactive.
For CCOC(=O)c1sc2nccc(N(C)C)c2c1N=CNOCc1c(F)cccc1Cl the results were KCNQ2 pot -6.2 and KCNQ2 block -6.2*.
COC(=O)CN(c1nc(C)cc(OC)n1)S(=O)(=O)c1ccc(C)cc1 was read as KCNQ2 pot 2.2 and KCNQ2 block inactive.
For COc1cccc(Nc2nnc(Cc3cccnc3)c3ccccc23)c1 the results were KCNQ2 block inactive.
For CS/C(N)=N/S(=O)(=O)c1ccc(NC(C)=O)cc1 the results were KCNQ2 pot 1.1 and KCNQ2 block inactive.
Screening COc1ccc(C(C(=O)NCc2ccc(F)cc2)N(C(=O)c2csnn2)C2CC2)cc1 (stereo not given) returned KCNQ2 block inactive.
`CC(C)CC(NC(=O)OC(C)(C)C)C(=O)O` (stereo not given) gave KCNQ2 block inactive.
CC(CC(=O)NC(C)c1ccc2c(c1)OCCO2)c1ccccc1 (stereo not given) was read as KCNQ2 pot 9.3* and KCNQ2 block inactive.
`COc1ccc(N2CCc3c(C)nc4c(OC)cccc4c32)cc1` gave KCNQ2 pot 1.1 and KCNQ2 block inactive.
Screening CC(=O)N(CC(=O)O)c1ccccc1 returned KCNQ2 pot 0.66 and KCNQ2 block inactive.
For Cc1ccccc1Nc1nc(N)nc(COC(=O)CC2CC3CCC2C3)n1 (stereo not given) the results were KCNQ2 pot 20* and KCNQ2 block inactive.
Screening COc1cc(CNCc2ccccn2)ccc1OCc1ccc(Cl)cc1 returned KCNQ2 pot 1.3 and KCNQ2 block inactive.
Screening CC(C)CC(C(=O)NC1CCCCC1)N(Cc1cccs1)C(=O)c1snc(C(N)=O)c1N (stereo not given) returned KCNQ2 block inactive.
For CCOC(=O)C1(CCc2ccccc2)CCN(Cc2cccc3nccnc23)CC1 the results were KCNQ2 pot -5.9 and KCNQ2 block -5.9*.
O=C(NCC(c1ccco1)N1CCc2ccccc2C1)c1ccc(Cl)c([N+](=O)[O-])c1 (stereo not given) was read as KCNQ2 pot -5.8 and KCNQ2 block -5.8*.
COc1ccc(N2CCOCC2)c(NC(=O)c2cc3ccccc3o2)c1 was read as KCNQ2 pot -7.3 and KCNQ2 block -7.3*.
COc1ccc(CNS(=O)(=O)CCNC(=O)c2ccc(OC)cc2)cc1 was read as KCNQ2 block inactive.
COc1ccccc1C(=O)Nc1nsc(-c2ccccc2)n1 was read as KCNQ2 block inactive.
Clc1ccc(/C=N/Nc2nnc(-c3ncc[nH]3)c3ccccc23)cc1 was read as KCNQ2 pot -5.7 and KCNQ2 block -5.7*.
For Nc1[nH]n(-c2ccccc2)c(=O)c1N=Nc1ccc2ncsc2c1 the results were KCNQ2 block inactive.
Screening CC(C)[C@H](NC(=O)NC1CCCC1)C(=O)O returned KCNQ2 pot 0.19 and KCNQ2 block inactive.
Screening CS(=O)(=O)N1CCN(c2ccccc2NC(=O)c2cc3ccccc3o2)CC1 returned KCNQ2 pot 0.21 and KCNQ2 block inactive.
Screening Cn1c(=O)c2c(SCC(=O)N3CCCC3)nc(-c3ccccc3)nc2n(C)c1=O returned KCNQ2 pot 2.4 and KCNQ2 block inactive.
For CC(NCC(O)COCCC12CC3CC(CC(C3)C1)C2)c1ccccc1 (stereo not given) the results were KCNQ2 pot -7.7 and KCNQ2 block -7.7*.
For N#Cc1ccc(Cl)cc1NC(=O)COC(=O)[C@H](CCC(N)=O)NC(=O)c1ccc(F)cc1 the results were KCNQ2 block inactive.
Screening COc1ccccc1NC(C)C(=O)N/N=C/c1ccccc1OCc1cccc(Br)c1 (stereo not given) returned KCNQ2 pot -6.3 and KCNQ2 block -6.3*.
Screening CC(C)(C)C(=O)OCc1nc(-c2ccc(C(F)(F)F)cc2)cs1 returned KCNQ2 pot -5.6 and KCNQ2 block -5.6*.
`Cc1ccc(S(=O)(=O)N2CCN(C(=O)C3CSC4(C)CCC(=O)N34)CC2)cc1C` (stereo not given) gave KCNQ2 block inactive.
`Oc1ccc2ccccc2c1CNc1ccc(Br)cn1` gave KCNQ2 pot -6.2 and KCNQ2 block -6.2*.
`CCN(CC)S(=O)(=O)c1ccc(N2CCOCC2)c(NC(=O)CC(C)(C)C)c1` gave KCNQ2 block inactive.
For CCCNC(=O)c1ccc(N2CCC3(CC2)CC(c2ccccc2)=NO3)c(NC(=O)c2ccc(Br)cc2)c1 the results were KCNQ2 block inactive.
`COc1ccc(Cl)cc1NS(=O)(=O)N1CCOCC1` gave KCNQ2 pot 0.93 and KCNQ2 block inactive.
For C=CCOc1ccc(CN(C)CC(O)COc2ccc(CCC(C)=O)cc2)cc1 (stereo not given) the results were KCNQ2 pot 1.1 and KCNQ2 block inactive.
Screening O=C(C1=C[C@@H](c2ccc(C(F)(F)F)cc2)C[C@@H](OCc2ccc(CO)cc2)O1)N1CCN(Cc2ccc3c(c2)OCO3)CC1 returned KCNQ2 block inactive.
`CN(C(=O)COC(=O)CCc1c[nH]c2ccccc12)C(c1ccccc1)c1ccccc1` gave KCNQ2 pot -5.9 and KCNQ2 block -5.9*.
For CCOc1ccccc1Nc1ccnc2cc(Cl)ccc12 the results were KCNQ2 pot 0.02 and KCNQ2 block inactive.
CN(C)CCCNS(=O)(=O)c1ccc(N2CCC(c3ccc(Cl)cc3)=N2)cc1 was read as KCNQ2 pot -5.9 and KCNQ2 block -5.9*.
Cc1cc(Br)ccc1OCC(=O)N(Cc1nc(-c2ccccc2)no1)C(C)C was read as KCNQ2 pot -6 and KCNQ2 block -6*.
CCOC(=O)c1oc2ccccc2c1NC(=O)CCl was read as KCNQ2 block inactive.
`CC(C)(C)c1ccccc1NC(=O)c1c(O)c2cccc3c2n(c1=O)CC3` gave KCNQ2 block inactive.
